Reference: ChEMBL document CHEMBL1961873, “Compounds: GSK PKIS; Assays: Nanosyn kinase panel” (2012)

Target: Cyclin-dependent kinase 2 (Homo sapiens) (UniProt P24941)
Settings: at 0.1 µM
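Further: mean inhibition of CDK2 in complex with cyclin E.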

Row | Structure (SMILES) | inhibition [%]
1 | COc1cc(/C=N/Nc2ncnc3[nH]ncc23)ccc1O | 4.7
2 | COc1cc(Nc2nccc(Nc3ccc4c(C)n[nH]c4c3)n2)cc(OC)c1OC | 2.32
3 | COc1cc2c(cc1Nc1nc(Nc3ccsc3C(N)=O)c3cc[nH]c3n1)N(C(=O)CN(C)C)CCC2(C)C | 8.82
4 | CCn1c(-c2nonc2N)nc2c(C#CC(C)(C)O)nc(OC[C@H](N)c3ccccc3)cc21 | 0.77
5 | COC(=O)Nc1nc2ccc(S(=O)(=O)c3ccc(NC(=O)Nc4cc(C(F)(F)F)ccc4F)cc3)cc2[nH]1 | 3.44
6 | N#Cc1c(NC(=O)c2ccc(F)cc2)sc2c1CCCC2 | 0.42
7 | CCn1c(-c2nonc2N)nc2c(C#CC(C)(C)O)ncc(OC3CCNCC3)c21 | 1.95
8 | CCn1c(-c2nonc2N)nc2cnc(Oc3cccc(NC(=O)c4ccc(N(C)C)cc4)c3)cc21 | 1.65
9 | Fc1cccc(COc2ccc(Nc3ncnc4sc(-c5ccco5)cc34)cc2Cl)c1 | 3.66
10 | O=S(=O)(CCNCc1ccc(-c2ccc3ncnc(Nc4ccc(OCc5cccc(F)c5)c(Cl)c4)c3c2)o1)c1ccccc1 | 3.6
11 | COc1cccc(-n2ncc3c(N/N=C/c4ccc(F)cc4)ncnc32)c1 | 5.86
12 | NC(=O)c1sc(-n2cnc3ccc(C(F)(F)F)cc32)cc1OCc1ccccc1Br | 1.94
13 | NS(=O)(=O)c1ccc(N/N=C2\C(=O)Nc3ccc4ncccc4c32)cc1 | 83.1
14 | c1ccc(-c2nc3n(c2-c2ccc4c(c2)OCO4)CCC3)nc1 | 2.41
15 | CCNC(=O)O[C@H]1CN[C@H](C#Cc2cc3ncnc(Nc4ccc(OCc5cccc(F)c5)c(Cl)c4)c3s2)C1 | 2.61
16 | COc1ccc(-c2cc(-c3c[nH]nc3-c3ccccn3)ccn2)cc1 | 4.73
17 | Nc1nc(-c2cccc(Cl)c2)c(-c2ccc3ncccc3n2)s1 | 3.69

Row | Structure (SMILES) | inhibition [%]
18 | Clc1ccc(-c2nn3ncccc3c2-c2ccnc(Nc3ccccc3)n2)cc1 | 1.3
19 | CCN1CCC(CC(=O)Nc2n[nH]c3nnc(-c4cccc(F)c4F)cc23)CC1 | 1.12
20 | CN1CCC(n2cnc(-c3ccc(F)cc3)c2-c2ccnc(N)n2)CC1 | 1.45
21 | CNC(=O)c1cncc(/C=C/c2ccccc2Cl)c1 | -0.47
22 | CC(C)COC(=O)c1ccc2c(c1)/C(=C/Nc1ccc(S(N)(=O)=O)cc1)C(=O)N2 | 66.2
23 | CCN(CC)S(=O)(=O)c1ccc(OC)c(Nc2ncc(-c3ccccc3)o2)c1 | 3.09
24 | COc1ccc(-c2oc3ncnc(N)c3c2-c2ccc(NC(=O)Nc3cc(C(F)(F)F)ccc3F)cc2)cc1 | 4.28
25 | COc1ccc(CNC(=O)c2ccc(-c3cc(-c4nnc(C)o4)ccc3C)cc2)cc1 | 1.68
26 | CC(C)(CO)CNC(=O)c1ccc2c(c1)/C(=N/Nc1ccc(S(N)(=O)=O)cc1)C(=O)N2 | 68.4
27 | Cc1cccc2c1NC(=O)/C2=N\Nc1ccc(S(N)(=O)=O)cc1 | 2.45
28 | Cc1ccc2c(-c3ccnc(Nc4ccccc4)n3)c(-c3ccc(F)cc3)nn2n1 | 2.35
29 | CNC(=O)c1cccc(C#Cc2cncnc2Nc2ccc(OCc3cccc(F)c3)c(Cl)c2)c1 | 4.58
30 | c1cc(-c2cnn3nc(N4CCOCC4)ccc23)nc(NC2CC2)n1 | 9.31
31 | FC(F)(F)c1cccc(-c2nn3ncccc3c2-c2ccnc(Nc3ccc4c(c3)OCCO4)n2)c1 | 4.14
32 | CC1=C(C(=O)Nc2cc(Cl)c3[nH]ncc3c2)C(c2ccc(C(F)(F)F)cc2)CC(=O)N1 (centres undefined) | 2.4
33 | COc1cc(N2CCN(C(C)C)CC2)ccc1Nc1nc(Nc2ccc(F)cc2C(N)=O)c2cc[nH]c2n1 | 0.79
34 | O=C(Nc1n[nH]c2cc(-c3ccc(F)cc3)ccc12)C1CC1 | 2.56
